Laboratory results: PubChem BioAssay (Tox21)
“And” between values parts separate entries of the source, which are not always exact repeats. Equal entries are not always repeated. Results filed as inconclusive are left out. The source made the active and inactive calls. Unless noted, calls come from the whole dose curve; as a rule, active = well fitted curve in the direction sought with a large enough effect in the repeat runs; inconclusive = weak or mixed curves; inactive = no such curve, though single readings can be large; an effect the other way counts as inactive or inconclusive.

Columns and labels:
[1] = qHTS assay to identify small molecule antagonists of the glucocorticoid receptor (GR) signaling pathway - cell viability counter screen (AID 720693); conditions: GR-bla HeLa viability, CellTiter-Glo luminescence, 18 h, with 5 nM dexamethasone present; series mostly up to 58.5 µM; note: nearly all actives have a fitted effect of over 55% in size
[2] = qHTS assay for identifying genotoxic compounds that show differential cytotoxicity against isogenic chicken DT40 cell lines with known DNA damage response pathways - wild type cell line (AID 743012); conditions: DT40 wild type chicken cells viability, CellTiter-Glo, 40 h; series mostly up to 68.4 µM; note: nearly all actives have a fitted effect of over 60% in size; note: potency is the fitted concentration of half-maximal effect
Method in brief: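 Endpoint: CellTiter-Glo luminescence, 30 min RT. Cells: wild type DT40, 300/well. Exposure: compounds in DMSO, 40 h, 37 C/5% CO2, after ~0.5 h pre-incubation.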

[3] = qHTS assay for identifying genotoxic compounds that show differential cytotoxicity against isogenic chicken DT40 cell lines with known DNA damage response pathways - Rev3 mutant cell line (AID 743014); conditions: chicken DT40 Rev3-/- viability, CellTiter-Glo, 40 h; series mostly up to 68.4 µM; note: nearly all actives have a fitted effect of over 55% in size; note: potency is the fitted concentration of half-maximal effect
[4] = qHTS assay to identify small molecule antagonists of the androgen receptor (AR) signaling pathway - cell viability counter screen (AID 743033; note: nearly all actives have a fitted effect of over 45% in size); conditions: AR-bla HEK293 viability, CellTiter-Glo luminescence, 16 h; series mostly up to 58.5 µM
[5] = qHTS assay to identify small molecule antagonists of the androgen receptor (AR) signaling pathway using the MDA cell line - cell viability counter screen (AID 743041; note: nearly all actives have a fitted effect of over 45% in size; note: potency is the fitted concentration of half-maximal effect); conditions: MDA-kb2 viability, CellTiter-Fluor, 16 h, cells co-treated with R1881 androgen agonist; series mostly up to 70.3 µM
Method in brief: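 Viability read by CellTiter-Fluor fluorescence in the same wells as the antagonist screen, added after 15.5 h of a 16 h, 37C exposure. Human breast carcinoma MDA-kb2 AR-luc cells, compounds co-dosed with agonist R1881.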

[6] = qHTS assay for identifying genotoxic compounds that show differential cytotoxicity against isogenic chicken DT40 cell lines with known DNA damage response pathways - Rad54/Ku70 mutant cell line (AID 743015); conditions: DT40 Rad54/Ku70 mutant viability, CellTiter-Glo, 40 h; series mostly up to 66.8 µM; note: nearly all actives have a fitted effect of over 60% in size; note: potency is the fitted concentration of half-maximal effect
[7] = biological target: Androgen receptor (Homo sapiens) (UniProt P10275); test: qHTS assay to identify small molecule antagonists of the androgen receptor (AR) signaling pathway (AID 743035; active = well fitted inhibition curve with a large enough effect in the signal ratio in the repeat runs, not every such curve was filed as active; the % refers to the signal ratio); conditions: HEK293 AR-UAS-bla, R1881-stimulated, beta-lactamase FRET, 16 h; series mostly up to 58.5 µM
Sequence of Androgen receptor (Homo sapiens) (P10275 whole entry, looked up): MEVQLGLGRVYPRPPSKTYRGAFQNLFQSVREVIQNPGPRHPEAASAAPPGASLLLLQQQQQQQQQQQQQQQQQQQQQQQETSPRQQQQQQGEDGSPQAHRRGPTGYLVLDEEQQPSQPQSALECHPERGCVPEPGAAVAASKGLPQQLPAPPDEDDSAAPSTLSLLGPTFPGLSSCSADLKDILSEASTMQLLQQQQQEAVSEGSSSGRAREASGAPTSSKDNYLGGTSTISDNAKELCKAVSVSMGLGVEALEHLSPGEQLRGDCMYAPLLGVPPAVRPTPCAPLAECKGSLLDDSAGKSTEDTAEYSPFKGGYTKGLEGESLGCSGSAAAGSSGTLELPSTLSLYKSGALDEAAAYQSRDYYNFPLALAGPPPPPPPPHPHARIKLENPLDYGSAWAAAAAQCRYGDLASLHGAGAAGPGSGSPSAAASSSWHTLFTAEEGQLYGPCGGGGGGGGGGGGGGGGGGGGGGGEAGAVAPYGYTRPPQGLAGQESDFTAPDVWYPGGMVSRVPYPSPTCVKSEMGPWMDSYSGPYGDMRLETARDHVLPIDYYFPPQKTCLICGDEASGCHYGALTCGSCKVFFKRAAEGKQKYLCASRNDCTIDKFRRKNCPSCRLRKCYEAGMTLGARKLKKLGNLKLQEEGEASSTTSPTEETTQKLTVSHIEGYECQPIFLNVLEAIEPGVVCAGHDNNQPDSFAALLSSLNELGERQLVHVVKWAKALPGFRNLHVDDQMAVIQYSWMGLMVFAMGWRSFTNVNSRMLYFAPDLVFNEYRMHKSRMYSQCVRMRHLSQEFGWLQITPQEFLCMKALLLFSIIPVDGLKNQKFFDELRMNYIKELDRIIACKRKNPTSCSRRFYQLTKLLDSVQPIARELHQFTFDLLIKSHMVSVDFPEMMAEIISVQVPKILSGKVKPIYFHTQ
Method in brief: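 R1881 agonist challenge of a HEK293 UAS-beta-lactamase AR reporter line in the presence of compound (16 h, 37C); signal taken as FRET fluorescence after 2 h with LiveBLAzer B/G substrate at room temperature.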

[8] = biological target: Androgen receptor (Homo sapiens) (UniProt P10275); test: qHTS assay to identify small molecule agonists of the androgen receptor (AR) signaling pathway (AID 743036; active = well fitted activation curve with a large enough effect in the signal ratio in the repeat runs, with a control signal flat, not every such curve was filed as active; the % refers to the signal ratio); conditions: HEK293 AR-UAS-bla GripTite, beta-lactamase FRET ratio, 16 h; series mostly up to 62.4 µM
Method in brief: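 Beta-lactamase under UAS control, stably integrated in HEK293 GripTite cells, reports receptor activation. After 16 h compound treatment, cells received FRET substrate for 2 h at room temperature before fluorescence reading.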

[9] = biological target: Androgen receptor (Homo sapiens) (UniProt P10275); test: qHTS assay to identify small molecule agonists of the androgen receptor (AR) signaling pathway using the MDA cell line (AID 743040; note: nearly all actives have a fitted effect of over 20% in size); conditions: MDA-kb2 AR-luc cells, MMTV luciferase, 16 h; series mostly up to 70.3 µM
Method in brief: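 Luciferase agonist assay: 16 h compound exposure at 37C without CO2 in MDA-kb2 AR-luc cells, whose MMTV promoter responds to both AR and GR. Luminescence measured after 30 min room-temperature incubation with ONE-Glo.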

[10] = biological target: Androgen receptor (Homo sapiens) (UniProt P10275); test: qHTS assay to identify small molecule antagonists of the androgen receptor (AR) signaling pathway using the MDA cell line (AID 743042; note: nearly all actives have a fitted effect of over 55% in size); conditions: MDA-kb2 AR-luc, MMTV luciferase, R1881 antagonist, 16 h; series mostly up to 70.3 µM
Method in brief: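 Antagonist mode: compounds plus R1881 agonist added to MDA-kb2 AR-luc cells, incubated 16 h at 37C. Luciferase reporter luminescence quantified, with multiplexed CellTiter-Fluor readout for cell viability.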

Measured: Potency

Cc1ccc(C(=O)C(C)CN2CCCCC2)cc1 (configuration not stated)
active: [2] 23.7 µM and 26.6 µM | [3] 29.8 µM
inactive: [1] | [4] | [5]

CC/C(=C\C(=N/O)C(N)=O)C(C)[N+](=O)[O-] (configuration not stated)
active: [2] 30.6 µM | [3] 24.3 µM | [6] 30.6 µM
inactive: [1] | [5]

CCOC(=O)[C@H](CCc1ccccc1)N[C@H]1CCc2ccccc2N(CC(=O)O)C1=O
active: [2] 11.9 µM | [3] 23.7 µM | [6] 21.1 µM
inactive: [1] | [5]

CN(C)CCCOc1nn(Cc2ccccc2)c2ccccc12
inactive: [1] | [4]
active: [2] 12.7 µM | [3] 12.7 µM

CC(C)(C)c1cc(CCC(=O)OCC(COC(=O)CCc2cc(C(C)(C)C)c(O)c(C(C)(C)C)c2)(COC(=O)CCc2cc(C(C)(C)C)c(O)c(C(C)(C)C)c2)COC(=O)CCc2cc(C(C)(C)C)c(O)c(C(C)(C)C)c2)cc(C(C)(C)C)c1O
inactive: [1] | [2] | [3] | [4] | [5]

CC(C)NCC(O)c1cc(O)cc(O)c1 (configuration not stated)
inactive: [1] | [2] | [3] | [4] | [5]

CCN(CCO)CCCC(C)Nc1ccnc2cc(Cl)ccc12 (configuration not stated)
active: [2] 29.8 µM | [3] 23.7 µM
inactive: [1] | [4] | [5]

NC1CCN(c2nc3c(cc2F)c(=O)c(C(=O)O)cn3-c2ccc(F)cc2F)C1 (configuration not stated)
inactive: [1] | [5]
active: [2] 10.6 µM | [3] 13.3 µM | [6] 18.8 µM

Cc1cc(CC(=O)O)c(C)n1-c1ccc(Cl)cc1
inactive: [1] | [4] | [5]
active: [2] 26.6 µM | [3] 33.5 µM

CNS(=O)(=O)Cc1ccc2[nH]cc(CCN(C)C)c2c1
inactive: [1] | [2] | [3] | [6] | [5]

CC(C)(C)c1ccc(OCC2CO2)cc1 (configuration not stated)
inactive: [1] | [2] | [3] | [4]

c1ccc(CNCc2ccccc2)cc1
active: [2] 54.5 µM | [3] 30.6 µM | [6] 43.3 µM
inactive: [1] | [5]

CCCCCCCCCC=O
inactive: [1] | [2] | [3] | [4]

CCCCCCCCCCCCCCCBr
inactive: [1] | [2] | [3] | [6] | [5]

COCCCCCCCCOCCC[Si](C)(O[Si](C)(C)C)O[Si](C)(C)C
inactive: [1]
active: [2] 5.45 µM | [3] 6.11 µM | [6] 6.11 µM | [5] 21.7 µM

O=C(c1ccccc1)c1ccc2n1CCC2C(=O)O (configuration not stated)
inactive: [1] | [2] | [3] | [4]

NC[C@H]1O[C@H](O[C@H]2[C@H](O)[C@@H](O[C@H]3O[C@H](CO)[C@@H](O)[C@H](N)[C@H]3O)[C@H](N)C[C@@H]2N)[C@H](O)[C@@H](O)[C@@H]1O
inactive: [1] | [2] | [3] | [4] | [5]

Cc1cc(C)c(S(=O)(=O)O)cc1N=Nc1cc(S(=O)(=O)O)c2ccccc2c1O
active: [5] 30.6 µM
not listed: [6]
inactive: all other assays above

O=C(c1ccc(O)cc1)c1ccc(O)cc1
inactive: [1] | [2] | [3] | [6] | [9] | [10]

CC(C(=O)O)c1ccc(-c2ccccc2)c(F)c1 (configuration not stated)
inactive: [1] | [2] | [3] | [4] | [5]

CCCCOC(=O)/C=C\C(=O)OCCCC
inactive: [1] | [2] | [3] | [6] | [5]

CC(=O)Nc1ccc(/C=N/NC(N)=S)cc1
inactive: [1] | [2] | [3] | [4] | [5]

C[C@H](CCC(=O)O)[C@H]1CC[C@H]2[C@@H]3[C@H](O)C[C@@H]4C[C@H](O)CC[C@]4(C)[C@H]3CC[C@]12C
inactive: [1] | [2] | [3] | [4] | [5]

Cc1ncsc1CCO
inactive: [1] | [2] | [3] | [4] | [5]

O=C(Cl)c1ccc([N+](=O)[O-])cc1
not listed: [6] | [8] | [9]
inactive: all other assays above

CCOc1ccc2[nH]cc(C(=O)NCc3ccccc3)c(=O)c2n1
active: [2] 43.3 µM | [3] 48.6 µM | [6] 24.3 µM
inactive: [1] | [5]

COc1cc(C(C)(C)C)c(O)c(C(C)(C)C)c1
active: [2] 38.6 µM | [3] 27.3 µM
inactive: [1] | [4]
